# Where “and” joins values, the source holds several entries; their conditions need not be identical. Equal values may be shown once. Records with an inconclusive call do not appear. Entries that show only a call come without a potency. Calls of active or inactive are those of the source. Unless noted, the call rests on the fitted dose curve; in most records, active means well fitted curve in the direction sought with a large enough effect; inconclusive means small, poorly fitted or top-dose-only effect, or another doubt; inactive means no such curve, though single readings can be large; an effect the other way counts as inactive or inconclusive.
# Experiments:
# [1] = Cell Viability - Hek293 (AID 427;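 active means compounds whose dose-response curve shows a full or clear partial loss of cell viability, called from curve shape rather than a numeric limit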;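 further: potency means the concentration at half of the fitted maximal effect; cells exposed to compound for 40 hours at 37 °C before reading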); conditions: qHTS
# How it was run: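 HEK293 cells in complete medium were exposed to compound for 40 hr at 37 °C, then cellular ATP was read by CellTiter-Glo luminescence. Data were normalized to DMSO (basal) and 100 uM tamoxifen (100% inhibition), and AC50 came from Hill fits.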
# [2] = Cell Viability - SK-N-SH (AID 435; calls by dose curve;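 further: potency means the concentration at half of the fitted maximal effect; compound exposure lasted 40 h at 37 °C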); conditions: SK-N-SH neuroblastoma cell viability qHTS
# How it was run: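 SK-N-SH neuroblastoma cells (1500/well) treated 40 h at 37 °C in complete medium; viability read as cellular ATP by CellTiter-Glo luminescence. Normalized to DMSO and 100 uM tamoxifen; AC50 from Hill fits of qHTS concentration-response.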
# [3] = Cell Viability - Renal Proximal Tubule (AID 545); conditions: renal proximal tubule cells viability, primary cells of rat origin; activity change, negative = cytotoxicity: at 91.7 µM (top of the series); further: nearly all actives have a fitted effect of over 40% in size
# How it was run: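 Rat renal proximal tubule primary cells, 1000/well, exposed to compounds for 40 hr at 37 °C in complete medium; cellular ATP read by CellTiter-Glo luminescence. AC50 from concentration-response fitted with standard Hill equation.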
# [4] = MultiTox-Fluor Cytotoxicity Assay - LYMP1-001 - Live Cells (AID 947); conditions: LYMP1-001 lymphoblastoid cells, live-cell protease fluorescence viability; series mostly up to 92.2 µM
# [5] = MultiTox-Fluor Cytotoxicity Assay - LYMP1-002 - Dead Cells (AID 960); conditions: LYMP1-002 lymphoblastoid cells, dead-cell protease fluorescence; series mostly up to 46.1 µM; further: nearly all actives have a fitted effect of over 60% in size
# How it was run: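 LYMP1-002 cells 2500/well; 5 hr 37 C pre-incubation; compound 16 hr 37 C; MultiTox-Fluor reagent 60 min RT; dead-cell fluor Ex/Em 485/520. Norm. to DMSO (0%) vs 15 uM tetraoctylammonium bromide (100%); Hill AC50.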
# [6] = Cell Viability - LYMP2-005 (AID 967); conditions: LYMP2-005 lymphoblastoid cell viability; series mostly up to 92.2 µM
# How it was run: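 Human lymphoblastoid LYMP2-005 cells, 2,500 per well in complete medium, rested 5 h at 37C then compound-treated 24 h at 37C. Intracellular ATP read by CellTiter-Glo luminescence after 30 min at room temperature; AC50 from Hill-equation fits of concentration-response data.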
# [7] = Cell Viability - LYMP2-009 (AID 968); conditions: LYMP2-009 lymphoblastoid cell viability; series mostly up to 92.2 µM; further: nearly all actives have a fitted effect of over 55% in size
# [8] = Cell Viability - LYMP2-015 (AID 971); conditions: LYMP2-015 lymphoblastoid cell viability; series mostly up to 92.2 µM; further: nearly all actives have a fitted effect of over 55% in size
# How it was run: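 Luminescent ATP read-out (CellTiter-Glo) served as the viability measure after lymphoblastoid cells were exposed to compounds for 24 hours at 37 C. Concentration-response data were fitted with the Hill equation to give AC50.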
# [9] = Cell Viability - LYMP2-019 (AID 973); conditions: LYMP2-019 lymphoblastoid cell line viability; series mostly up to 92.2 µM; further: nearly all actives have a fitted effect of over 55% in size
# How it was run: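 Luminescent ATP read-out (CellTiter-Glo, 30 min room temperature) served as the viability measure after 24 hr treatment of lymphoblastoid cells at 37 C. Concentration-response data were fitted to the Hill equation for AC50.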
# [10] = Cell Viability - LYMP2-006 (AID 978); conditions: LYMP2-006 lymphoblastoid cell viability, qHTS; series mostly up to 92.2 µM; further: nearly all actives have a fitted effect of over 60% in size
# How it was run: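 Human lymphoblastoid cells (LYMP2-006), 2500/well in complete medium, were treated with compound for 24 hr at 37 C. Cellular ATP was read by CellTiter-Glo luminescence after 30 min, and AC50 values came from Hill-equation fits of concentration-response data.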
# [11] = Cell Viability - LYMP2-010 (AID 981); conditions: LYMP2-010 lymphoblastoid cell viability, qHTS; series mostly up to 92.2 µM; further: nearly all actives have a fitted effect of over 55% in size
# How it was run: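 Luminescent ATP signal (CellTiter-Glo) served as the viability read-out. Cells of the human lymphoblastoid line were treated with compound over a concentration range for 24 hours at 37 C, and AC50 values came from Hill-equation modeling.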
# [12] = target: Glucocorticoid receptor (Homo sapiens) (UniProt P04150); test: qHTS assay for small molecule agonists of glucocorticoid receptor signaling (AID 588532; active means well fitted curve in the direction sought with a large enough effect in the signal ratio, with a control signal flat; the % refers to the signal ratio); conditions: HeLa MMTV-bla, beta-lactamase ratio, agonist, 18 h; stronger effect = higher value; percent of dexamethasone control, DMSO zero
# Glucocorticoid receptor (Homo sapiens), sequence (P04150 whole entry, looked up): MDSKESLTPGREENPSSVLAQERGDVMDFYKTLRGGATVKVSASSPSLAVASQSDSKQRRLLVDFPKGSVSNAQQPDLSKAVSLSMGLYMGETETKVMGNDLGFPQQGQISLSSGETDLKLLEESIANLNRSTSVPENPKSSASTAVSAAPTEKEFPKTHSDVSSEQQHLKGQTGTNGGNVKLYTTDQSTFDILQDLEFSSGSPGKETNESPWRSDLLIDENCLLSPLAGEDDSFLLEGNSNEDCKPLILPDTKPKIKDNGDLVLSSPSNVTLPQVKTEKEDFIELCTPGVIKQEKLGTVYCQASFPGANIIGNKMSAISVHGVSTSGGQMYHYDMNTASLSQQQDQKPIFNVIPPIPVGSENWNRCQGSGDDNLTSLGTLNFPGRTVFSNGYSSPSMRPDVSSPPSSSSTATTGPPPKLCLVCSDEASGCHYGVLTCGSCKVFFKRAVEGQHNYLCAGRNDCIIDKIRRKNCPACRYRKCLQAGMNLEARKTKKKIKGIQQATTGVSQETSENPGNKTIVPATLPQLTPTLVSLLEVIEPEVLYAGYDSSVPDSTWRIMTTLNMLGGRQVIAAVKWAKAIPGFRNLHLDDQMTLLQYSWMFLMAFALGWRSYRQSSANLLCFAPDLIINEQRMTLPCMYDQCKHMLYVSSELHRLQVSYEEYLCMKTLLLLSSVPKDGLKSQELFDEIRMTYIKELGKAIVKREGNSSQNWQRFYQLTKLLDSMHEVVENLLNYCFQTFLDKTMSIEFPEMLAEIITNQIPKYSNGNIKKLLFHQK
# How it was run: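 MMTV-bla HeLa, beta-lactamase reporter; medium with 1% charcoal/dextran-stripped FBS; cpds up to 92 uM, 18 h, 37 C; CCF4 readout 460/530 nm; Hill fit → EC50, efficacy vs 0.1 uM dexamethasone = 100%.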
# [13] = qHTS assay for small molecule agonists of retinoid X receptor alpha signaling (AID 588544); conditions: HEK293T RXRa-UAS-bla, beta-lactamase reporter, 18 h; 530 nm emission
# [14] = target: Thyroid hormone receptor beta (Homo sapiens) (UniProt P10828); test: qHTS assay for small molecule agonists of thyroid hormone receptor beta signaling (AID 588545; calls by dose curve); conditions: TR-UAS-bla GripTite HEK 293, beta-lactamase ratio, agonist mode, 18 h; series mostly up to 76.7 µM
# Thyroid hormone receptor beta (Homo sapiens), sequence (P10828 whole entry, looked up): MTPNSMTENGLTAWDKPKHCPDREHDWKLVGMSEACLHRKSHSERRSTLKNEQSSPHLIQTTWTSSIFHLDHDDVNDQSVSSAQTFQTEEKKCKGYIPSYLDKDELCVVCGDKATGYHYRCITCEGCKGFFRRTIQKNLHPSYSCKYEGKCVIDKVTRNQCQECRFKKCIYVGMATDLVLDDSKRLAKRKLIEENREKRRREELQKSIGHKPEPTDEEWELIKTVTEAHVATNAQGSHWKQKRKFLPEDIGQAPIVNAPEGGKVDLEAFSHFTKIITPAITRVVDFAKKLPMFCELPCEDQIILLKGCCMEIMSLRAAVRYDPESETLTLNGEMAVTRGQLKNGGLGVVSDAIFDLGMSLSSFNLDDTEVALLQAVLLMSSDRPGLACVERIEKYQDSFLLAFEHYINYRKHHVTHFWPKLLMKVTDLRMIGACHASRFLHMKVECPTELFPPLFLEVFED
# How it was run: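 TR-UAS-bla-GripTite HEK 293 cells in medium with 2% charcoal/dextran FBS, 0.1 mM NEAA and 1 mM sodium pyruvate were treated with titrated compounds for 18 hrs at 37 C. Beta-lactamase reporter was read with CCF4 dye (ex 405, em 460/530 nm); EC50 from Hill fits.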
# [15] = target: Thyroid hormone receptor beta (Homo sapiens) (UniProt P10828); test: qHTS assay for small molecule antagonists of thyroid hormone receptor beta signaling (AID 588547; active means well fitted inhibition curve with a large enough effect in the signal ratio, with a control signal flat, not every such curve was filed as active; the % refers to the signal ratio;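 further: cells stimulated with 0.4 nM T3 agonist during compound exposure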); conditions: TR-UAS-bla HEK293, beta-lactamase ratio, antagonist mode, 18 h
# How it was run: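 TR-UAS-bla GripTite HEK293 cells in 2% charcoal/dextran FBS medium were preincubated 4 h at 37 C, given compound (0.59 nM to 92 uM) plus 0.4 nM T3 (final) for 18 h, then CCF4 for 2 h at RT; Hill fit gave IC50.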
# [16] = target: Voltage-gated inwardly rectifying potassium channel KCNH2 (Homo sapiens) (UniProt Q12809); test: qHTS Assay for Small Molecule Inhibitors of the Human hERG Channel Activity (AID 588834); conditions: U2OS BacMam hERG, FluxOR thallium flux fluorescence; series mostly up to 92.2 µM;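 further: top concentration of the series differs between compounds; lower thallium flux fluorescence means stronger hERG block; nearly all actives have a fitted effect of over 50% in size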
# Voltage-gated inwardly rectifying potassium channel KCNH2 (Homo sapiens), sequence (Q12809 whole entry, looked up): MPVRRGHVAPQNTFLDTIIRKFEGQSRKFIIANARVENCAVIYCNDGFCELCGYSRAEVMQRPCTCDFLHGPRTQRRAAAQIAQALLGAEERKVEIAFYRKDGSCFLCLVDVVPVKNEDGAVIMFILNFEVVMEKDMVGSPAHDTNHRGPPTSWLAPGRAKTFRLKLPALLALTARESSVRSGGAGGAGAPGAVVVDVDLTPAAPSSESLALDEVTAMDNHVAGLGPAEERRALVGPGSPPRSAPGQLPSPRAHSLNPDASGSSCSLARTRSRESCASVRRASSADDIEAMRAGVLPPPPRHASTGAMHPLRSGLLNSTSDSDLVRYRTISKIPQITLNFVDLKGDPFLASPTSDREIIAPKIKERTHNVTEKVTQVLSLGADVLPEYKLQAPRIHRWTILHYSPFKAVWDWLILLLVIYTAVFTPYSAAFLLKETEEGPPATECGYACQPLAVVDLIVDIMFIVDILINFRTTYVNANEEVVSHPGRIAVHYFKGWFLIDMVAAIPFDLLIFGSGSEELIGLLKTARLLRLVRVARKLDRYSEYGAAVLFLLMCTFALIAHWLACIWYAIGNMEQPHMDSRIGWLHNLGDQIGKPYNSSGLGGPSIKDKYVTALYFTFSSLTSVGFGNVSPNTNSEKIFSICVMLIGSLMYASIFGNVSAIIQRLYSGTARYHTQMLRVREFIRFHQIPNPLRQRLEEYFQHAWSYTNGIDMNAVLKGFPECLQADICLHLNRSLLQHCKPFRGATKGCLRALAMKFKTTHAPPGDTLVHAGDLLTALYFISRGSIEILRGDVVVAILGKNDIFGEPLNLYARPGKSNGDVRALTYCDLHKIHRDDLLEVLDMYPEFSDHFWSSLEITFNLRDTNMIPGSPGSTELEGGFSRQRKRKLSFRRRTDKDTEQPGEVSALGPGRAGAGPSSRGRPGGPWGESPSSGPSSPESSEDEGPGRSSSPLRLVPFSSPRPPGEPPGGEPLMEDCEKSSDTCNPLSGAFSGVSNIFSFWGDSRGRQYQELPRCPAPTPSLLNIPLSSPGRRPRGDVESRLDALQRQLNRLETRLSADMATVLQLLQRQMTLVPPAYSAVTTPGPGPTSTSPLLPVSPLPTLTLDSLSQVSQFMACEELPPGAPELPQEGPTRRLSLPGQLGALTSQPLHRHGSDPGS
# How it was run: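 U2OS cells BacMam-transduced with hERG, 2000 cells/well, compound ~10 min at 37 °C before stimulation buffer. FluxOR thallium flux fluorescence read kinetically on FDSS; decrease indicates block; AC50 from Hill fits.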
# [17] = qHTS assay for small molecule disruptors of the mitochondrial membrane potential - 1 hr assay (AID 651754; calls by dose curve; further: nearly all actives have a fitted effect of over 35% in size; further: potency means the concentration at half of the fitted maximal effect); conditions: series mostly up to 92.2 µM
# How it was run: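 HepG2, 2,000 cells/well, overnight attachment; cpd or DMSO 1 hr, 37C/5% CO2; Mito-MPS dye 30 min, 37C; fluorescence monomer (490/535) and aggregate (540/590).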
# [18] = qHTS assay for small molecule disruptors of the mitochondrial membrane potential - 5 hr assay (AID 651755; calls by dose curve; further: nearly all actives have a fitted effect of over 40% in size; further: potency means the concentration at half of the fitted maximal effect); conditions: JC-1-type ratio dye; series mostly up to 92.2 µM
# How it was run: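 HepG2 cells, attached overnight at 37C, were exposed to compound or DMSO for 5 hr at 37C, 5% CO2. Mito-MPS dye was then added for 30 min, and fluorescence read at 490/535 nm (monomers) and 540/590 nm (aggregates).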
# [19] = qHTS assay for small molecule antagonists of the retinoid-related orphan receptor gamma (ROR-gamma) signaling pathway - cell viability counter screen (AID 720652; active means well fitted curve in the direction sought with a large enough effect in the repeat runs; an effect the other way counts as inactive or inconclusive;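 further: compound exposure lasted 16 hr before ATP read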); conditions: RORgamma reporter cell line viability counter screen; series mostly up to 92.2 µM
# How it was run: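 Luminescence from CellTiter-Glo after 30 min at room temperature reported cellular ATP as the cytotoxicity measure. Cells were the CHO reporter line with doxycycline-induced ROR-gamma expression, exposed to compound for 16 hr at 37 C.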
# [20] = target: Nuclear receptor subfamily 1 group I member 2 (Rattus norvegicus) (UniProt Q9R1A7); test: qHTS assay for small molecule activators of the rat pregnane X receptor (rPXR) signaling pathway (AID 651751; call rule not given here); conditions: rPXR reporter cells, luciferase (One-Glo), 24 h
# Nuclear receptor subfamily 1 group I member 2 (Rattus norvegicus), sequence (Q9R1A7 whole entry, looked up): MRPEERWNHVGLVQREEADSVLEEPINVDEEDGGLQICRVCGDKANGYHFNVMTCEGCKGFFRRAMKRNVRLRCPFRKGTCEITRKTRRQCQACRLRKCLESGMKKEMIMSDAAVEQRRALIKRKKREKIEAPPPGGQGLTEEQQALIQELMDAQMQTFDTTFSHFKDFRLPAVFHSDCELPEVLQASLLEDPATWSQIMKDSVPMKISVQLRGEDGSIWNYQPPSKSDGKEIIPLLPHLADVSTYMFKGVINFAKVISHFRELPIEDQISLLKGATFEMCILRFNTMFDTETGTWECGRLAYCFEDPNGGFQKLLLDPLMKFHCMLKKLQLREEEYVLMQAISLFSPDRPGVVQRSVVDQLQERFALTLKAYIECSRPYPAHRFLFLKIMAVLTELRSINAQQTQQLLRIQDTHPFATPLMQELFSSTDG
Structure (SMILES),Potency [1],Potency [2],Potency [3],Potency [4],Potency [5],Potency [6],Potency [7],Potency [8],Potency [9],Potency [10],Potency [11],activation [12],max response [13],Potency [14],activity change % (negative = inhibition) [15],Potency [16],Potency [17],Potency [18],Potency [19],max response [20]
CC(C)S,> 92 µM (inactive),> 92 µM (inactive),inactive,inactive,inactive,inactive,inactive,inactive,inactive,inactive,inactive,2.41% (inactive),-9.69%,inactive,11.8% (inactive),inactive,inactive,inactive,inactive,-6.45% (inactive)
Oc1c(Cl)cc(Cl)c(Cl)c1Cl,> 92 µM (inactive),> 92 µM (inactive),inactive,inactive,–,inactive,inactive,inactive,inactive,inactive,inactive,5.94% (inactive),23.7% and -14.7%,inactive,-15.9% (inactive) and 13.1% (inactive),inactive,42.2 µM (active),37.6 µM (active),inactive,-11.7% (inactive) and -1.19% (inactive)
Brc1cc(Br)c(Oc2cc(Br)c(Br)cc2Br)cc1Br,> 92 µM (inactive),> 92 µM (inactive),inactive,inactive,inactive,inactive,inactive,inactive,inactive,inactive,inactive,–,–,inactive,17.2% (inactive),–,inactive,inactive,inactive,-2.15% (inactive)
C=C(C#N)C(=O)OCC,> 92 µM (inactive),> 92 µM (inactive),inactive,inactive,inactive,inactive,inactive,inactive,inactive,–,inactive,-0.945% (inactive),6.28%,inactive,4.82% (inactive),inactive,inactive,inactive,inactive,-1.42% (inactive)
CCCCC(CC)COC(=O)COc1ccc(Cl)cc1Cl (configuration not stated),> 92 µM (inactive),> 92 µM (inactive),inactive,inactive,inactive,–,inactive,inactive,inactive,inactive,inactive,-3.61% (inactive) and -5.37% (inactive),5.67% and -6.26%,inactive,-2.67% (inactive) and 4.45% (inactive),inactive,inactive,inactive,inactive,-0.582% (inactive) and 1.82% (inactive)
CCCCCCN,> 92 µM (inactive),> 92 µM (inactive),inactive,inactive,–,inactive,inactive,inactive,inactive,inactive,inactive,–,-10.9%,inactive,-5.98% (inactive),inactive,inactive,inactive,inactive,-1.94% (inactive)

# Reference: PubChem BioAssay (NCATS)
